Data from PubChem BioAssay AID2242 (National Center for Advancing Translational Sciences (NCATS), 2010).
Hit rate of the full screen: of about 200,000 compounds, about 720 (0.36%) were called active. Inconclusive results (about 8%) are left out. Calls follow the shape of the dose curve; as a rule, active = well fitted activation curve with a large enough effect; inconclusive = small, poorly fitted or top-dose-only effect, or effect the other way, or another doubt; inactive = flat fitted curve, though single readings scatter. This is one part of the list.

These molecules were tested against Lysosomal alpha-glucosidase (Homo sapiens) (UniProt P10253) (assay: qHTS Assay for Activators of Human alpha-Glucosidase as a Potential Chaperone Treatment of Pompe Disease). Details: purified enzyme, 4-MU-alpha-glucoside fluorescence, 20 min; series mostly up to 76.9 µM.
Text: NIH Chemical Genomics Center [NCGC] NIH Molecular Libraries Probe Production centers Network [MLPCN] MLPCN Grant: 1R03MH084841-01 Assay Submitter (PI): Wei Zheng NCGC Assay Overview: Alpha-glucosidase is responsible for hydrolysis of terminal, non-reducing 1,4-linked alpha-D-glucose residues with release of alpha-D-glucose. It is a lysosomal hydrolase that is required for the degradation of a small percentage (1-3%) of cellular glycogen in human. Deficiency of this enzyme results in glycogen-storage disease type II (GSDII), also referred to as Pompe disease, an autosomal recessive disorder. Structurally normal glycogen is accumulated in lysosomes and cytoplasm in affected patients, primarily in muscle tissues. Excessive glycogen storage within lysosomes may interrupt normal functioning of other organelles and leads to cellular injury. In turn, this leads to enlargement and dysfunction of the entire organ involved (eg, cardiomyopathy and muscle weakness). It has reported that the improper folding and trafficking of alpha-glucosidase resulting from the genetic mutations may account for a significant number of Pompe patients. […] We optimized this alpha-glucosidase assay in 1536-well plate format for identifying the novel small molecule inhibitors with the structures other than the sugar analogs in order to develop the new pharmacological chaperones, but are also able to detect potential activators. In conjunction with assays against alpha-galactosidase (AID 1467), fluorogenic false positive compounds can be identified.
NCGC Assay Protocol Summary: This is a fluorogenic enzyme assay with 4-methylumbelliferyl-alpha-D-[…] as the substrate and human alpha-glucosidase as the enzyme preparation. Upon the hydrolysis of this fluorogenic substrate, the resulting product, 1. 4-methyllumbelliferone, can be excited at 365 nm and emits at 440 nm which can be detected by a standard fluorescence plate reader. Data were normalized to the controls for basal activity (without enzyme) and 100% activity (with enzyme). In the AC50 values were determined from concentration-response data modeled with the standard Hill equation. Assay buffer: 50 mM citric acid (titrated with potassium phosphate to pH 5.0), 0.005% Tween-20, pH 5.0. (pH 5.0 is an optimal condition for this enzyme assay) 1536-well assay protocol for the human alpha-glucosidase: (1) Add 2 ul/well of enzyme (4 nM final) (2) Add 23 nL compounds in DMSO solution. The final titration was 0.7 nM to 77 uM. (3) Add 1 ul of substrate (400 uM final) (4) Incubate at room temperature for 20 min. (5) Add 2 ul stop solution (1M NaOH and 1M Glycine mixture, pH 10) (6) Detect the assay plate in a ViewLux plate reader (PerkinElmer) with Ex=365 nm and Em=440nm. Keywords: Alpha-glucosidase, Pompe Disease, pharmacological chaperone, chaperone therapy, high throughput screening, alpha-glucosidase inhibitor, MLSMR, MLSCN, NIH Roadmap, qHTS and NCGC
Also: nearly all actives have a fitted effect of over 80% in size.
Potency is read from the fitted curve at half-maximal effect.

Row | Structure (SMILES) | Potency
1 | COCCCn1c(CCC(=O)O)ccc1-c1ccc(F)cc1 | 22.4 µM (active)
2 | N#Cc1c(-c2cccc(Br)c2)cc(-c2ccco2)[nH]c1=O | 39.8 µM (active)
3 | COc1ccc(CNc2oc(-c3cccc4ccccc34)nc2C#N)cc1 | 28.2 µM (active)
4 | Cn1c(C(=O)N2CCc3ccccc3C2)cc2c(=O)n3ccccc3nc21 | 31.6 µM (active)
5 | COc1cccc(-c2cc(C(F)(F)F)c(C#N)c(=O)[nH]2)c1 | 35.5 µM (active)
6 | Nc1c(S(=O)(=O)c2cccs2)c2nc3ccccc3nc2n1CCc1ccccc1 | 31.6 µM (active)
7 | CN(C)c1c2ccccc2nc2c(F)c(F)c(F)c(F)c12 | 39.8 µM (active)
8 | COC(=O)Nc1nnc(/C=C/c2ccccc2)s1 | 31.6 µM (active)
9 | COC(=O)c1ccc2nc(Nc3nc4c(F)cc(F)cc4s3)sc2c1 | 6.31 µM (active)
10 | c1ccc2c(N3CCOCC3)nc(N3CCOCC3)nc2c1 | 28.2 µM (active)
11 | CCC(=O)Oc1ccc2c(C)c(Cl)c(=O)oc2c1 | 35.5 µM (active)
12 | Cc1oc2cc(O)ccc2c(=O)c1Oc1ccc2ccccc2c1 | 39.8 µM (active)
13 | CCOC(=O)C1=C(C)NC2=C(C(=O)CCC2)C1c1cn(Cc2ccc(Cl)cc2Cl)nc1-c1ccccc1 (stereo not drawn) | 31.6 µM (active)
14 | COCc1cc(=O)n2c([nH]c3ccccc32)c1C#N | 35.5 µM (active)
15 | Nc1ccc(-c2nc3ccc(C(=O)O)cc3s2)cc1 | 35.5 µM (active)
16 | COc1ccc2cc3cc(C(=O)NCCN4CCN(c5ccccc5F)CC4)oc3nc2c1 | 35.5 µM (active)
17 | CCCCc1cc(=O)oc2c(CN(CC)CC)c(O)c(Cl)cc12 | 35.5 µM (active)
18 | CCc1ccc(S(=O)(=O)c2nnn3c2nc(NCCNC(C)=O)c2ccccc23)cc1 | 31.6 µM (active)
19 | CCOC(=O)c1c(N)n(C2CC(C)(C)NC(C)(C)C2)c2nc3ccccc3nc12 | 31.6 µM (active)
20 | CCCCc1cc(=O)oc2c(CN(C)C)c(O)ccc12 | 35.5 µM (active)
21 | COCCn1c(N)c(C(=O)NCC2CCCO2)c2nc3ccccc3nc21 (stereo not drawn) | 35.5 µM (active)
22 | O=Cc1cn(-c2ccccc2)nc1-c1cc2cc(O)ccc2oc1=O | 35.5 µM (active)
23 | C=CCn1cc(-c2ccccc2)cc(C#N)c1=O | 35.5 µM (active)
24 | N#Cc1cc2c(=O)n3ccccc3nc2n(-c2ccc(Cl)cc2)c1=O | 35.5 µM (active)
25 | CCCCc1cc(=O)oc2c(CN3CCCC3)c(O)c(Cl)cc12 | 31.6 µM (active)

Row | Structure (SMILES) | Potency
26 | COC(=O)C1=CNC=C(C(=O)OC)C1c1cccc(OC)c1 | 31.6 µM (active)
27 | COc1ccc2cc3cc(C(=O)NCc4cccnc4)oc3nc2c1 | 31.6 µM (active)
28 | Cc1cccc(-c2cc3nc(-c4ccccc4)cc(N4CCC5(CC4)OCCO5)n3n2)c1 | 35.5 µM (active)
29 | Cc1ccc2nc3c(cc(C(=O)NCC4CCCO4)c(=N)n3CCCOC(C)C)c(=O)n2c1 (stereo not drawn) | 31.6 µM (active)
30 | Cc1ccc(N(C)S(=O)(=O)c2cccc(C(=O)Oc3ccc4c(C)cc(=O)oc4c3)c2)cc1 | 31.6 µM (active)
31 | Cc1c(Cc2ccccc2)c(=O)oc2c(CN(C)C)c(O)c(Cl)cc12 | 35.5 µM (active)
32 | Cc1c(CCC(=O)O)c(=O)n2c([nH]c3ccccc32)c1C#N | 35.5 µM (active)
33 | COC(=O)Cc1c(C)c2cc(Cl)c(OC(=O)c3ccco3)cc2oc1=O | 28.2 µM (active)
34 | CCCc1cc(NCCCCO)n2c(nc3ccccc32)c1C#N | 35.5 µM (active)
35 | Cc1cc(=O)oc2cc(OC(=O)CCN3C(=O)c4ccccc4C3=O)ccc12 | 25.1 µM (active)
36 | COc1cccc(-c2cc3nc(-c4ccccc4)cc(N4CCC5(CC4)OCCO5)n3n2)c1 | 39.8 µM (active)
37 | CCc1c(C)c2cc(Cl)c(O)c(CN(CC)CC)c2oc1=O | 35.5 µM (active)
38 | O=C(CN1C(=O)/C(=C\c2cccc(Cl)c2)Oc2ccccc21)N1CCN(c2ccccn2)CC1 | 3.98 µM (active)
39 | Cc1ccc(Cc2c(C)c(C#N)c3[nH]c4ccccc4n3c2=O)cc1 | 35.5 µM (active)
40 | Cc1ccc(-n2c(=O)c(C#N)cc3c(=O)n4cccc(C)c4nc32)cc1 | 10 µM (active)
41 | Cc1cc(N2CCOCC2)nc2cc(O)ccc12 | 28.2 µM (active)
42 | Cc1cc(=O)oc2c(CN(C)Cc3ccccc3)c(O)ccc12 | 35.5 µM (active)
43 | CCSc1ccc(-c2nn(-c3ccccc3)cc2/C=C(/C#N)C(=O)NC)cc1 | 25.1 µM (active)
44 | CCCCCOC(=O)c1c(N)n(CCOC)c2nc3ccccc3nc12 | 35.5 µM (active)
45 | CC(=O)Nc1ccc(S(=O)(=O)NCC(=O)OCc2cc(=O)oc3ccc4ccccc4c23)cc1 | 35.5 µM (active)
46 | CCn1cc(-c2ccnc3cc(C(=O)O)nn23)c(C)n1 | 39.8 µM (active)
47 | COc1ccc(C2C3=C(CCCC3=O)Nc3nc(-c4cc(OC)c(OC)c(OC)c4)nn32)cc1OC (stereo not drawn) | 35.5 µM (active)
48 | CCCc1cc(=O)oc2c(CN3CCCC3)c(O)ccc12 | 35.5 µM (active)
49 | COc1cccc(-c2ccc(C#N)c(OC(=O)c3ccc(Cl)cc3)n2)c1 | 35.5 µM (active)
50 | CCc1cc(=O)oc2c(C)c(O)c(CN3CCCCC3)cc12 | 35.5 µM (active)

Row | Structure (SMILES) | Potency
51 | OCCN(CCO)c1ccc2ccccc2c1 | 35.5 µM (active)
52 | c1ccn2c(c1)nc1c2nc2ccccn21 | 31.6 µM (active)
53 | Cc1cc(=O)n2cccc(O)c2n1 | 25.1 µM (active)
54 | CCOC(=O)c1cc(C(=O)OCC)c2ccccn2c1=O | 35.5 µM (active)
55 | CCCc1cc(=O)oc2c(CN3CCOCC3)c(O)ccc12 | 31.6 µM (active)
56 | COC(=O)C1=CNC=C(C(=O)OC)C1c1ccccc1Cl | 31.6 µM (active)
57 | CC(=O)Oc1ccc2c(C)cc(=O)[nH]c2c1 | 20 µM (active)
58 | COc1cccc(C(=O)Nc2cc(-c3cn4cccnc4n3)ccc2C)c1 | 35.5 µM (active)
59 | O=C(c1ccco1)N1CCN(C/C=C/c2ccccc2)CC1 | 17.8 µM (active)
60 | COC(=O)C1=CN(Cc2cccs2)C=C(C(=O)OC)C1c1cccc(OC)c1OC | 25.1 µM (active)
61 | CCCOc1cc(N(CC)CC)ccc1/C=C(/C#N)c1nc2ccc(C)cc2[nH]1 | 35.5 µM (active)
62 | CCc1cc(=O)oc2c(CN3CCCC3)c(O)c(Cl)cc12 | 39.8 µM (active)
63 | O=c1oc2cc(O)ccc2cc1-c1ccc(F)cc1 | 25.1 µM (active)
64 | O=C(Nc1ccc(-c2nc3ccccc3[nH]2)cc1)c1cccc(N2C(=O)CCC2=O)c1 | 35.5 µM (active)
65 | CCc1c(C)c2ccc(O)c(CN(C)C)c2oc1=O | 35.5 µM (active)
66 | O=C(NCCN1CCOCC1)c1cc2c(=O)n3ccccc3nc2n1Cc1ccccc1 | 35.5 µM (active)
67 | CCN1CCN(C(=O)c2cc3c(=O)n4ccccc4nc3n2Cc2ccccc2)CC1 | 31.6 µM (active)
68 | Cn1c(C(=O)NCc2ccccn2)cc2c(=O)n3ccccc3nc21 | 28.2 µM (active)
69 | COC(=O)C1=CNC=C(C(=O)OC)C1c1ccc(Cl)cc1 | 35.5 µM (active)
70 | CCCCn1c2nc3ccccc3nc2c2c(=O)n(-c3ccccc3)cnc21 | 35.5 µM (active)
71 | COC(=O)C1=CN(CCCN2CCCC2=O)C=C(C(=O)OC)C1c1cccs1 | 39.8 µM (active)
72 | COC(=O)c1ccccc1NC(=O)/C=C/c1cc(OC)c(OC)c(OC)c1 | 35.5 µM (active)
73 | Nc1c(C(=O)NCCN2CCOCC2)c2nc3ccccc3nc2n1-c1cccc(F)c1 | 35.5 µM (active)
74 | Cc1c(O)ccc2c3c(c(=O)oc12)CCCC3 | 35.5 µM (active)
75 | COC(=O)Cc1c(C)c2ccc(O)c(CN3CCCC(C)C3)c2oc1=O (stereo not drawn) | 35.5 µM (active)

Row | Structure (SMILES) | Potency
76 | CCc1cc(=O)oc2c(CN3CCN(C)CC3)c(O)c(Cl)cc12 | 31.6 µM (active)
77 | CCn1cc(C2C(C(=O)Nc3ccc(Br)cn3)=C(C)NC3=C2C(=O)CCC3)c(C)n1 (stereo not drawn) | 31.6 µM (active)
78 | N#Cc1c(C(F)(F)F)cc(-c2ccc(F)cc2)[nH]c1=O | 35.5 µM (active)
79 | CCN(CC)CCCNC(=O)CCC(=O)Nc1ccc2nc(N3CCC(C)CC3)cc(C)c2c1 | 39.8 µM (active)
80 | COCCN(CCOC)Cc1c(O)ccc2c3c(c(=O)oc12)CCC3 | 35.5 µM (active)
81 | Cc1ccc(C2N(C)c3ccccc3-c3nc4ccccc4n32)o1 (stereo not drawn) | 39.8 µM (active)
82 | N#Cc1cc2c(=O)n3ccccc3nc2n(-c2ccccc2Cl)c1=O | 35.5 µM (active)
83 | NC(=O)c1cc2ccc(O)cc2oc1=NCc1ccccc1 | 35.5 µM (active)
84 | CCN1CCN(C(c2cc3cc4c(cc3[nH]c2=O)OCO4)c2nnnn2C(C)(C)CC)CC1 (stereo not drawn) | 39.8 µM (active)
85 | CCCCCn1c(=O)c(-c2nc3ccccc3[nH]2)c(O)c2ccccc21 | 39.8 µM (active)
86 | CCN(CC)Cc1c(O)c(Cl)cc2c(C)c(C)c(=O)oc12 | 35.5 µM (active)
87 | COc1ccccc1[C@@H]1C(c2cccc(Cl)c2)=NN(c2ccc(Br)cc2)[C@H]1C(=O)N1CCOC1=O | 31.6 µM (active)
88 | CC(=O)c1ccc(-c2nc3ccccc3n2C)o1 | 31.6 µM (active)
89 | CCc1cc2c(CN3CCN(C)CC3)cc(=O)oc2cc1O | 35.5 µM (active)
90 | CCC(N=c1cc(-c2ccc(OC)cc2)oc2ccc(C)cc12)C(=O)O (stereo not drawn) | 31.6 µM (active)
91 | Cc1ccc(C2OC34CCCCCC3C(C#N)(C(=N)O4)C2(C#N)C#N)cc1 (stereo not drawn) | 31.6 µM (active)
92 | CN(C)S(=O)(=O)c1cccc(-c2cn3cccnc3n2)c1 | 39.8 µM (active)
93 | CC(=O)Nc1nc2n(n1)C(c1ccc(Cl)cc1)C=C(C)N2 (stereo not drawn) | 35.5 µM (active)
94 | CC1=CN2C(=NC(=O)CC2(C)C(=O)N(CC(=O)NC2CCCC2)c2cc(C)cc(C)c2)C=C1 (stereo not drawn) | 39.8 µM (active)
95 | COC(=O)C1=CN(CC2CCCO2)C=C(C(=O)OC)C1c1ccsc1 (stereo not drawn) | 35.5 µM (active)
96 | CC(=O)Oc1ccc2c(C)cc(=O)oc2c1 | 35.5 µM (active)
97 | CCOC(=O)CC1C(=O)NCCN1C(=O)c1cc2c(=O)n3ccccc3nc2s1 (stereo not drawn) | 35.5 µM (active)
98 | N#Cc1cnn2c3c(cnc12)C(=O)N1CCc2ccccc2C1C3 (stereo not drawn) | 3.98 µM (active)
